About 83,000 compounds went through this panel and 20% of them were active in at least one assay; those are over-represented in the sample as a whole.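 Percent growth is the endpoint: 0 to 100 indicates growth inhibition (40 means 60% inhibition), 0 means no net growth, and negative values indicate cell death.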 Unmarked numbers belong to inactive results. Calls of active or inactive are those of the source. How the source made its calls: active means growth percent below 10; inactive means the rest.

In the first experiment the test system is BT-549 breast. Kind of experiment: NCI-60 one-dose screen, 48 h (100 = growth as untreated, 0 = no growth, -100 = all killed). The settings on record: 10 µM unless noted.
With `O=[N+]([O-])c1cccc(C2c3ccccc3Oc3ccccc32)c1`, the growth is 116%.

Take `CCCCCCCC(=O)SCC/C=C/[C@@H]1CC(=O)NCc2nc(cs2)C2=N[C@@](C)(CS2)C(=O)N[C@@H](C(C)C)C(=O)N1`: the growth was 40.1%.

As to `Cc1ccc(NC(=O)CN2CCOCC2)cc1Cl`, the growth was 77%.

Consider `O=C(NOC1OC(CO)C(O)C(O)C1O)Nc1ccccc1` (stereo unspecified), for which the growth was 110%.

With `C=C1C(=O)O[C@H]2[C@H]1CC/C(COC(=O)c1ccc(C#N)cc1)=C\CC[C@@]1(C)O[C@@H]21`, the growth was 29.7%.

With `CN[C@@H](CCCNC(N)=NC/C=C(/C)CCC=C(C)C)C(=O)N(C)[C@@H](CCCNC(N)=NCC=C(C)C)C(=O)N[C@H](C)[C@H](OS(=O)(=O)O)c1ccc(OS(=O)(=O)O)c(COS(=O)(=O)O)c1`, the growth is 107%.

On to `C#CC(=O)/C=C/CCCCCCC#CC(=O)CCC(=O)C#CCCCCCC/C=C/C(=O)C#C`, for which the growth was -15.3% (active).

For `C#C[C@@]1(O)[C@@H](CO)O[C@@H](n2cc(Br)c3c(Cl)ccnc32)[C@@H]1O`, the growth was 22.6%.

As to `COc1cc(C(=O)N2CCN(C(=O)c3cc(OC)c(OCc4ccccc4)cc3N)CC2)c(N)cc1OCc1ccccc1`, the growth was 101%.

Consider `c1ccc(CNCCN(CCNCc2ccccn2)Cc2ccc3ccccc3c2)nc1`, for which the growth was 30.3%.

As to `O=C(O)c1ccc2nc(-c3ccc(OCCCCCOc4ccc(-c5nc6ccc(C(=O)O)cc6[nH]5)cc4)cc3)[nH]c2c1`, the growth is 130%.

As to `COc1ccc(Cn2cc(COc3ccc4c5ccnc(C)c5n(CCCc5ccccc5)c4c3)nn2)cc1`, the growth is 67.5%.

Regarding `COc1ccc(Cl)cc1NC(=O)c1cc2c([nH]1)-c1nc(N)sc1CCC2`, the growth was 102%.

Consider `COc1cc2c(cc1OCCCCC(=O)Nc1ccc(-c3nc4ccccc4s3)cc1)N=C[C@@H]1CCCN1C2=O`, for which the growth is -76.4% (active).

For `CC(C)(CCN=C(N)Nc1ccccn1)c1ccc(C(F)(F)F)cc1`, the growth is 32.2%.

Turning to `Cc1c(Cl)ccc2c(C(=O)Cl)cc(-c3ccccc3)nc12`, the growth was 94.8%.

For `Cn1c(I)c(C#C[Si](C)(C)C)c(=O)[nH]c1=O`, the growth is 40.7%.

As to `C#C[C@H](O)/C=C/CCCCCCC#C[C@H](O)CC[C@@H](O)C#CCCCCCC/C=C/[C@@H](O)C#C`, the growth is 93.9%.

For the compound `COc1ccc(-c2nn(-c3ccc(NC(=O)c4cc(C(F)(F)F)cc(C(F)(F)F)c4)cc3)cc2-c2ccncc2)cc1Cl`, the growth was 71%.

Turning to `COc1ccccc1C(OC(C)=O)OC(C)=O`, the growth was 102%.

With `CCc1c(C)c2cc3c(c(C)c2oc1=O)OCC(=O)N3`, the growth is 74.7%.

With `CC(=O)Cc1cccnc1`, the growth is 92.4%.

For `OCc1cn(-c2ccc(Cl)cc2)nc1-c1ccc(O)cc1`, the growth was 86.1%.

Turning to `CCCc1nn2c(CCC(=O)c3nc4ccc([N+](=O)[O-])cc4[nH]3)nnc2s1`, the growth is 111%.

Regarding `O=C(CNc1cccnc1)Nc1ccc(C(=O)/C=C/c2ccc(Cl)cc2)cc1`, the growth is 89.7%.

Take `CC(=O)Nc1ccc(OC(=O)c2ccccc2O)cc1`: the growth was 113%.

Take `CC(C)CNCC(O)COc1ccc(C(C)(C)c2ccc(OCC(O)CNCC(C)C)cc2)cc1` (stereo unspecified): the growth was 69.4%.

Turning to `CCCCCCCCCCCCCCCCCCNCc1ccc(Cl)cc1`, the growth is 38.5%.

Take `Nc1nccc(=S)[nH]1`: the growth was 114%.

Consider `O=C(Nc1ccc(-n2ccc3c(NC(=O)c4ccccc4)ncnc32)cc1)Nc1cccc(Cl)c1Cl`, for which the growth was 49.2%.

As for `c1ccc2c(c1)Oc1cccnc1-n1nccc1-2`, the growth was 101%.

On to `Nc1nc2ccc(CNc3ccc(C(=O)NC(CC(=O)O)C(=O)O)cc3)cc2c(=O)[nH]1` (stereo unspecified), for which the growth is 74.3%.

In the case of `COc1cc(-c2nc3ccccc3s2)ccc1OCc1nc2n(n1)S(=O)(=O)c1ccccc1N2C`, the growth was 80.2%.

`C=CC(C)(O)CCC1C(=C)CCC2C(C)(C)CCCC12C` (stereo unspecified): the growth was 111%.

As to `COc1ccc(-c2cc3ccc(N(C)C)cc3nc2N)c(F)c1`, the growth is 18.8%.

For `O=C(Nc1ccc(-n2ccc3c(NC(=O)c4ccccc4)ncnc32)cc1)Nc1ccc(Cl)c(Cl)c1`, the growth was 33.3%.

On to `N#Cc1c(N)nc2c(c1N)C(c1ccc(Cl)cc1)C1=C(CCCC1=O)N2c1sc2c(c1C#N)CCCC2` (stereo unspecified), for which the growth was 96.1%.

Turning to `CCn1c(SC)nnc1-c1cc2c([nH]c3ccccc32)c(-c2cccc(O)c2)n1`, the growth was 29.4%.

In a further experiment the test system is MDA-MB-435 melanoma. The experiment is described as above. The settings on record: 10 µM unless noted.
In the case of `O=[N+]([O-])c1cccc(C2c3ccccc3Oc3ccccc32)c1`, the growth is 98.1%.

On to `CCCCCCCC(=O)SCC/C=C/[C@@H]1CC(=O)NCc2nc(cs2)C2=N[C@@](C)(CS2)C(=O)N[C@@H](C(C)C)C(=O)N1`, for which the growth is 6.04% (active).

With `Cc1ccc(NC(=O)CN2CCOCC2)cc1Cl`, the growth was 100%.

Turning to `O=C(NOC1OC(CO)C(O)C(O)C1O)Nc1ccccc1` (stereo unspecified), the growth is 102%.

For `C=C1C(=O)O[C@H]2[C@H]1CC/C(COC(=O)c1ccc(C#N)cc1)=C\CC[C@@]1(C)O[C@@H]21`, the growth was 24%.

Regarding `CN[C@@H](CCCNC(N)=NC/C=C(/C)CCC=C(C)C)C(=O)N(C)[C@@H](CCCNC(N)=NCC=C(C)C)C(=O)N[C@H](C)[C@H](OS(=O)(=O)O)c1ccc(OS(=O)(=O)O)c(COS(=O)(=O)O)c1`, the growth is 113%.

For the compound `C#CC(=O)/C=C/CCCCCCC#CC(=O)CCC(=O)C#CCCCCCC/C=C/C(=O)C#C`, the growth is -33.6% (active).

As for `C#C[C@@]1(O)[C@@H](CO)O[C@@H](n2cc(Br)c3c(Cl)ccnc32)[C@@H]1O`, the growth was 56.7%.

As for `COc1cc(C(=O)N2CCN(C(=O)c3cc(OC)c(OCc4ccccc4)cc3N)CC2)c(N)cc1OCc1ccccc1`, the growth is 127%.

On to `c1ccc(CNCCN(CCNCc2ccccn2)Cc2ccc3ccccc3c2)nc1`, for which the growth is 11.4%.

With `O=C(O)c1ccc2nc(-c3ccc(OCCCCCOc4ccc(-c5nc6ccc(C(=O)O)cc6[nH]5)cc4)cc3)[nH]c2c1`, the growth is 189%.

Consider `COc1ccc(Cn2cc(COc3ccc4c5ccnc(C)c5n(CCCc5ccccc5)c4c3)nn2)cc1`, for which the growth is 63.2%.

Turning to `COc1ccc(Cl)cc1NC(=O)c1cc2c([nH]1)-c1nc(N)sc1CCC2`, the growth was 103%.

On to `COc1cc2c(cc1OCCCCC(=O)Nc1ccc(-c3nc4ccccc4s3)cc1)N=C[C@@H]1CCCN1C2=O`, for which the growth was -70.8% (active).

As to `CC(C)(CCN=C(N)Nc1ccccn1)c1ccc(C(F)(F)F)cc1`, the growth is 18.7%.

For `Cc1c(Cl)ccc2c(C(=O)Cl)cc(-c3ccccc3)nc12`, the growth is 98.3%.

In the case of `Cn1c(I)c(C#C[Si](C)(C)C)c(=O)[nH]c1=O`, the growth is 58.7%.

Regarding `C#C[C@H](O)/C=C/CCCCCCC#C[C@H](O)CC[C@@H](O)C#CCCCCCC/C=C/[C@@H](O)C#C`, the growth was 92.5%.

Consider `COc1ccc(-c2nn(-c3ccc(NC(=O)c4cc(C(F)(F)F)cc(C(F)(F)F)c4)cc3)cc2-c2ccncc2)cc1Cl`, for which the growth was 67.4%.

Take `COc1ccccc1C(OC(C)=O)OC(C)=O`: the growth is 104%.

For `CCc1c(C)c2cc3c(c(C)c2oc1=O)OCC(=O)N3`, the growth was 74.5%.

On to `CC(=O)Cc1cccnc1`, for which the growth is 110%.

Regarding `OCc1cn(-c2ccc(Cl)cc2)nc1-c1ccc(O)cc1`, the growth was 88.9%.

As to `CCCc1nn2c(CCC(=O)c3nc4ccc([N+](=O)[O-])cc4[nH]3)nnc2s1`, the growth is 103%.

As to `O=C(CNc1cccnc1)Nc1ccc(C(=O)/C=C/c2ccc(Cl)cc2)cc1`, the growth is 68.5%.

For the compound `CC(=O)Nc1ccc(OC(=O)c2ccccc2O)cc1`, the growth is 98.6%.

With `CC(C)CNCC(O)COc1ccc(C(C)(C)c2ccc(OCC(O)CNCC(C)C)cc2)cc1` (stereo unspecified), the growth is 7.56% (active).

As to `CCCCCCCCCCCCCCCCCCNCc1ccc(Cl)cc1`, the growth was -80.3% (active).

For the compound `Nc1nccc(=S)[nH]1`, the growth is 110%.

For `O=C(Nc1ccc(-n2ccc3c(NC(=O)c4ccccc4)ncnc32)cc1)Nc1cccc(Cl)c1Cl`, the growth is -4.29% (active).

As to `c1ccc2c(c1)Oc1cccnc1-n1nccc1-2`, the growth was 107%.

Turning to `Nc1nc2ccc(CNc3ccc(C(=O)NC(CC(=O)O)C(=O)O)cc3)cc2c(=O)[nH]1` (stereo unspecified), the growth was 40.4%.

In the case of `COc1cc(-c2nc3ccccc3s2)ccc1OCc1nc2n(n1)S(=O)(=O)c1ccccc1N2C`, the growth was 90%.

Turning to `C=CC(C)(O)CCC1C(=C)CCC2C(C)(C)CCCC12C` (stereo unspecified), the growth is 107%.

Consider `COc1ccc(-c2cc3ccc(N(C)C)cc3nc2N)c(F)c1`, for which the growth is 13.9%.

Regarding `O=C(Nc1ccc(-n2ccc3c(NC(=O)c4ccccc4)ncnc32)cc1)Nc1ccc(Cl)c(Cl)c1`, the growth was 5.82% (active).

On to `N#Cc1c(N)nc2c(c1N)C(c1ccc(Cl)cc1)C1=C(CCCC1=O)N2c1sc2c(c1C#N)CCCC2` (stereo unspecified), for which the growth is 112%.

For `CCn1c(SC)nnc1-c1cc2c([nH]c3ccccc32)c(-c2cccc(O)c2)n1`, the growth was -32.4% (active).
